Bioassay records deposited in PubChem BioAssay by National Center for Advancing Translational Sciences (NCATS).
Sampled rows, rich in hits. Any-hit rate of the full collection: about 3.4%.
Giardia FBPA inh-1 = inhibitors of Giardia lamblia fructose-1,6-bisphosphate aldolase; 0.71% of 290,000 active; Potency, µM (doses to about 59.6 µM), actives largely listed as inhibitors; AID 2451; purified Giardia FBPA; note: nearly all actives have a fitted effect of over 55% in size
Target sequence (A8B2U2 whole entry, looked up): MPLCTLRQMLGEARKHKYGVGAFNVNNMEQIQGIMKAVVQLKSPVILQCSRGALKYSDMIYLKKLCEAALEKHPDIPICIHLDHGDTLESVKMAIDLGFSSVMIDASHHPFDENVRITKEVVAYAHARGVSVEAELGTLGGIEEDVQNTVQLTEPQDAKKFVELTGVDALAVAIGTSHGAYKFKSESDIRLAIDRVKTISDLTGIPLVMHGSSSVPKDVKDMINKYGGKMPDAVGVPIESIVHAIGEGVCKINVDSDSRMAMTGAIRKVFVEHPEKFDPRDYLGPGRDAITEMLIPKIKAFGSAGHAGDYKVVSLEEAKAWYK
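Giardia FBPA (40 nM reagent) was preincubated 10 min at RT with compound (up to 57.5 uM final), then substrate plus GAPDH/TPI/NAD/arsenate coupling system with diaphorase/resazurin was added; resorufin fluorescence (525/598 nm) was read after 20 min.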
Sm TGR block = S. mansoni TGR enzyme inhibition; Q962Y6; purified TGR, DTNB reduction, TNB absorbance 405 nm; Potency, µM (top dose mostly 114 µM), actives largely listed as inhibitors; 3% of 360,000 active; AID 485364; note: nearly all actives have a fitted effect of over 60% in size
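TGR 20 nM + NADPH 100 uM (dispensed conc.), cpd preinc 15 min RT; start with NADPH (500 uM addition) then DTNB (15 mM addition). Kinetic TNB absorbance, 405 nm filter. Four-parameter Hill fit across titration.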
AmpC no deterg = blocks E. coli AmpC beta-lactamase in detergent-free assay; P00811; AmpC nitrocefin hydrolysis, absorbance 480 nm, 0.0001% Triton; Potency, µM (top dose mostly 57.1 µM), hits mostly inhibitors; 0.52% of 330,000 active; note: nearly all actives have a fitted effect of over 20% in size
Target sequence (P00811 whole entry, looked up): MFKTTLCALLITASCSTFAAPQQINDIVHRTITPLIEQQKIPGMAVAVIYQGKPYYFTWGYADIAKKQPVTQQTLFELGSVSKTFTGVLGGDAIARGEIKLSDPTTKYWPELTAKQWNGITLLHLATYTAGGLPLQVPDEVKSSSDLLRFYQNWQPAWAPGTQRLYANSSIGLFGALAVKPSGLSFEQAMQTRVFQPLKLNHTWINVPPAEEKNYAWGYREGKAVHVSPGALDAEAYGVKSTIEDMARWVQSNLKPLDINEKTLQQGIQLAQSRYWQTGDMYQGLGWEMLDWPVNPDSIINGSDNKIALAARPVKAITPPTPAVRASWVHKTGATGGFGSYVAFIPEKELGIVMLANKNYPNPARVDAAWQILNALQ
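20 mM phosphate pH 7.0 + 0.01% (detergent screen) or 0.0001% Triton X-100; 5.3 nM AmpC reagent; cpd preinc 15 min RT; nitrocefin (800 uM stock) to start; A480 q20 s × 4 min; Activity was normalised to no-enzyme and no-compound control wells.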
RE007 growth inh = less growth of the S. pombe RE007 Vpr strain. S. pombe RE007 Vpr strain, BacTiter-Glo ATP luminescence, 24 h. Potency, µM (titrated, usually from 92.2 µM), most hits filed as inhibitors. 0.21% of 360,000 active. AID 651644; active = well fitted falling curve with a large enough effect; inconclusive = small, poorly fitted or top-dose-only effect; inactive = no such curve, though single readings can be large or run the other way; note: nearly all actives have a fitted effect of over 50% in size
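Fission yeast strain RE007, carrying one chromosomally integrated HIV-1 vpr copy, was seeded at OD 0.01 in PMG+AL medium with 23 nL pinned compound. After 24 h at 30 °C and 99% humidity, viability was read by BacTiter-Glo luminescence.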
AmpC detergent = AmpC beta-lactamase inhibition with detergent present; AmpC hydrolysis of nitrocefin, absorbance 480 nm, 0.01% Triton; 0.041% of 370,000 active; AID 485294; Potency, µM (series often up to 114 µM), hits mostly inhibitors; P00811; note: nearly all actives have a fitted effect of over 25% in size
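AmpC (5.3 nM in the dispensed reagent) in 20 mM phosphate pH 7.0 with 0.01% (detergent screen) or 0.0001% Triton X-100 was preincubated with compounds for 15 min at room temperature. Nitrocefin was then added from an 800 uM solution, and hydrolysis was followed at 480 nm.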
Giardia growth = Giardia lamblia growth inhibition; Potency, µM (doses to about 57.5 µM), actives largely listed as inhibitors; Giardia lamblia trophozoite growth inhibition; 5% of 1,500 active; shares compounds with Giardia FBPA inh-1;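 note: trophozoites exposed to compound for 48 h at 37 °C; nearly all actives have a fitted effect of over 70% in size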
Mammal cell tox = counter-screen for Giardia aldolase inhibitors: mammalian cell toxicity; AID 2786; 4% of 1,500 active; Potency, µM (doses to about 57.5 µM), most hits filed as inhibitors; mammalian cell viability counter-screen, qHTS; shares compounds with Giardia FBPA inh-1;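 note: Chinese hamster ovary cells used as mammalian cytotoxicity surrogate; viability measured as cellular ATP by luminescence; compound exposure lasted 48 h before reading; nearly all actives have a fitted effect of over 60% in size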
Giardia FBPA inh-2 = confirmation of Giardia fructose-bisphosphate aldolase inhibitors | shares compounds with Giardia FBPA inh-1 | purified Giardia aldolase enzyme activity, qHTS | Potency, µM (highest dose often 57.5 µM), usual class: inhibitors | 5% of 1,500 active; note: nearly all actives have a fitted effect of over 45% in size
Rabbit aldolase = selectivity test for Giardia aldolase inhibitors: rabbit aldolase; Potency, µM (series often up to 57.5 µM), usual class: inhibitors; 4% of 1,500 active; shares compounds with Giardia FBPA inh-1; Rabbit muscle FBPA enzyme inhibition, selectivity counter-screen; note: nearly all actives have a fitted effect of over 60% in size
GAPDH counter = GAPDH inhibition flagged for Giardia aldolase hits; GAPDH coupling enzyme counterscreen, biochemical, qHTS; Potency, µM (doses to about 57.5 µM), usual class: inhibitors; shares compounds with Giardia FBPA inh-1; 6% of 1,500 active; note: nearly all actives have a fitted effect of over 55% in size
Numbers stand for hits; n = inactive; u = inconclusive; x = no result shown; [ ] = remark or other dose. Unless noted, calls come from the whole dose curve; as a rule, active = well fitted curve in the direction sought with a large enough effect; inconclusive = small, poorly fitted or top-dose-only effect, or another doubt; inactive = no such curve, though single readings can be large; an effect the other way counts as inactive or inconclusive.

SMILES	Giardia FBPA inh-1	Sm TGR block	AmpC no deterg	RE007 growth inh	AmpC detergent	Giardia growth	Mammal cell tox	Giardia FBPA inh-2	Rabbit aldolase	GAPDH counter
C/C(=N\NC(=O)c1cc2ccccc2cc1O)c1cccs1	n	n	u	n	n	x	x	x	x	x
O=S(=O)(NCCc1ccccc1)c1cnc(Cl)c(Br)c1	n	n	n	n	n	x	x	x	x	x
COc1cccc(NC(=O)N2C3CCCC2CC(NC(=O)C(C)(C)C)C3)c1 (centres undefined)	n	n	n	n	n	x	x	x	x	x
CC1CN(S(=O)(=O)c2ccc(C(=O)Nc3nnc(-c4ccco4)o3)cc2)CC(C)O1 (centres undefined)	18µM	n	n	n	n	n	n	n	n	n
O=C(CN1CCOCC1)N1CCCc2ccccc21	13µM	x	n	n	n	u	n	n	n	n
Cc1ccc(S(=O)(=O)N(C)C)cc1NC(=S)NCCCn1ccnc1	n	u	n	n	u	x	x	x	x	x
O=C(O)c1cccc(-c2ccc(/C=N/Nc3nn[nH]n3)o2)c1	16µM	n	n	n	n	n	n	n	n	n
COCCNC(=O)C(=O)Nc1cccc(Br)c1	n	n	n	n	u	x	x	x	x	x
Cn1c(=O)c2c(nc(NNC(=O)C(F)(F)F)n2C)n(C)c1=O	18µM	n	n	n	u	n[10.4 µM]	n	n	n	n
COc1ccc(NC(=O)C2CCC(CNS(=O)(=O)c3cccs3)CC2)cc1 (centres undefined)	n	n	n	n	n	x	x	x	x	x
Cc1[nH]c2ccccc2c1C(C[N+](=O)[O-])c1cccs1 (centres undefined)	n	n	n[11.4 µM]	n	u	x	x	x	x	x
O=C(O)CC/C(=N/Nc1ncc(C(F)(F)F)cc1Cl)C(=O)O	11µM	x	n	n	n	16µM	n	n	n	n
Cc1ccc(C)c(N2CCN(CCN3CCCCC3)CC2)c1	16µM	n	n	n	n	u	n	n	n	n
CCN(Cc1nc2ccccc2c(=O)[nH]1)Cc1nc2cc(OC)c(OC)cc2c(=O)[nH]1	5.6µM	n	n	n	u	n	n	u	n	n
CC(=O)Oc1ccc(C(=O)[C@H]2[C@H]3C(=O)N(c4cccc5ccccc45)C(=O)[C@H]3[C@@H]3C=CC=NN32)cc1	u	u	n	n	n	x	x	x	x	x
N#CCCN(Cc1ccccc1)C(=S)NC(=O)c1ccccc1	16µM	n	n	n	n	n	n	n	n	n
CN(C)S(=O)(=O)c1cccc(NC(=O)C(c2ccccc2)c2ccccc2)c1	n	n	n	n	n	x	x	x	x	x
CN(C(=O)/C=C/c1cnc2ccccc2c1)C1CCCCC1	n	n	n	n	u	x	x	x	x	x
Cc1ccc(N=Nc2c(O)ccc3n[nH]nc23)cc1	16µM	32µM	n	u	n	u	n	u	n	n
O=C(COc1cc(F)ccc1[N+](=O)[O-])Nc1ccc(N2CCCCC2)cc1	x	n	n	n	u	x	x	x	x	x
COc1ccccc1CN1CCN(C(=O)c2ccco2)CC1	u	n	n	n	n	x	x	x	x	x
CC(C)CN(C(=O)CSc1ncnc2ccccc12)C1CCS(=O)(=O)C1 (centres undefined)	x	n	n	n	n	x	x	x	x	x
NC(=S)NN=C1C2CC3CC(C2)CC1C3	18µM	n	n[11.4 µM]	n	u	n	n	n	n	n
CN1C(=O)CC(N2CCC(C(N)=O)CC2)C1=O (centres undefined)	n	n	n	u	n	x	x	x	x	x
CN(CCCCCCN(C)Cc1ccccc1O)Cc1ccccc1O	28µM	n	n	n	n	u	n	n	n	n
SMILES	Giardia FBPA inh-1	Sm TGR block	AmpC no deterg	RE007 growth inh	AmpC detergent	Giardia growth	Mammal cell tox	Giardia FBPA inh-2	Rabbit aldolase	GAPDH counter
CCOC(=O)N1CCN(C(=S)NC(=O)c2c(-c3c(Cl)cccc3Cl)noc2C)CC1	n	n	n	n	n	x	x	x	x	x
c1cc2c(cc1NC1CCCCCC1)OCO2	25µM	u	n	n	n	n	n	7.1µM	u	n
O=C(NC(=S)Nn1cnnc1)c1ccccc1Br	11µM	n	n	n	n	u	n	n	n	n
COc1ccc(CN2CCN(Cc3ccco3)CC2)c(OC)c1	13µM	n	n	n	n	u	n	n	n	n
O=C(O)c1ccc2c(c1)C(=O)/C(=C/c1ccccc1)C2=O	n	n	n	n	n	x	x	x	x	x
CSc1cccc(NC(=O)c2c(Cl)cnn2C)c1	n	n	x	n	n	x	x	x	x	x
COc1cc(CN2CCN(Cc3ccco3)CC2)cc(OC)c1	14µM	n	n	n	n	u	n	n	n	n
Cc1ccc(OCCCN2CCOCC2)cc1	20µM	n	n	n	u	u	n	n	n	n
Cc1ccc(C(=S)N2CCN(Cc3ccccc3)CC2)s1	18µM	n	n	n	n	n	n	u	u	u
CCCN1C(=O)/C(=C/c2ccc(OCC(=O)OCC)cc2)NC1=S	n	n	n	n	n	x	x	x	x	x
Fc1ccccc1CN1CCN(c2ncccn2)CC1	25µM	n	n	n	u	n	n	n	n	n
Cc1csc(Nc2ccccc2)[n+]1-c1ccccc1	n	n	n	n	n	x	x	x	x	x
Cc1ccc(N2C(=O)C3C4C=CC(C4)C3C2=O)cc1C (centres undefined)	n	n	n	n	n	x	x	x	x	x
CCCc1cc(=O)n2[nH]c(NC(=O)c3ccco3)nc2n1	16µM	n	n	n	n	u	n	n	n	n
Cc1nc2cnc(N3CCNCC3)nc2n(C)c1=O	n	x	x	x	x	x	x	x	x	x
CC(OC(=O)c1ccccc1C(=O)N(C)c1ccccc1)C(=O)Nc1ccc(C(N)=O)cc1 (centres undefined)	x	n	n	n	n	x	x	x	x	x
CCOc1ccc(CN2CCNC(=O)C2CC(=O)O)cc1 (centres undefined)	n	n	n	n	n	x	x	x	x	x
COc1cc(CNc2ccc(N3CCCC3)cc2)cc(Cl)c1OC	1.8µM	x	n	n	n	n	n	18µM	32µM	u
COc1cc(NS(=O)(=O)c2ccc(NC(=O)c3ccco3)cc2)nc(OC)n1	n	n	n	n	u	x	x	x	x	x
O=C(N/N=C/c1cccnc1)c1cc(O)c(O)c(O)c1	10µM	n	n	n	n	u	n	n	n	n
O=C(O)c1ccc2cccnc2c1O	20µM	u	n	n	n	n	n	u	n	n
Cc1cnc(C(=O)Nc2nccs2)cn1	20µM	n	n	n	n	n	n	n	n	n
COc1ccc(C(=O)c2ccccc2)cc1	n	n	n	n	n	x	x	x	x	x
COCCNC(=S)NNc1cccc(C(=O)O)c1	8.9µM	n	n	n	n	n	n	n	n	n
